From PubChem BioAssay (NCI)
This is part of a sample that, as a whole, favours compounds with a hit. Of some 83,000 tested, about 20% had one in any assay.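 Interpretation: 100, growth as untreated; towards 0, rising growth inhibition; 0, no net growth; 0 to -100, cell death. Compounds scoring below 10 were considered active.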 The source made the active and inactive calls.

Tests used:
Assay in all cases: NCI-60 one-dose screen, 48 h (100 = growth as untreated, 0 = no growth, -100 = all killed)
Conditions in all cases: 10 µM unless noted
SK-MEL-2 melanoma = test system: SK-MEL-2 melanoma
EKVX NSCLC = test system: EKVX NSCLC
SN12C renal = test system: SN12C renal
UO-31 renal = test system: UO-31 renal
TK-10 renal = test system: TK-10 renal
ACHN renal = test system: ACHN renal
CAKI-1 renal = test system: CAKI-1 renal
A498 renal = test system: A498 renal
CCRF-CEM leukemia = test system: CCRF-CEM leukemia
MOLT-4 leukemia = test system: MOLT-4 leukemia

Measured: growth

CC(C)(C)[C@H](OCc1cn([C@H]2C[C@@H](O)[C@@H](CO)O2)c(=O)[nH]c1=O)c1ccc(C#Cc2ccccc2)cc1[N+](=O)[O-]
inactive: SK-MEL-2 melanoma 81.3% | EKVX NSCLC 67.4% | SN12C renal 88.5% | UO-31 renal 72% | TK-10 renal 61.7% | ACHN renal 77.4% | CAKI-1 renal 79.3% | A498 renal 95% | CCRF-CEM leukemia 72.2%

CC(=O)Cc1nsc(NC(=O)c2cc(-c3cc(Cl)ccc3Cl)oc2C)n1
inactive: SK-MEL-2 melanoma 101% | EKVX NSCLC 98.4% | SN12C renal 101% | UO-31 renal 107% | TK-10 renal 151% | ACHN renal 106% | CAKI-1 renal 98.9% | A498 renal 105% | CCRF-CEM leukemia 108% | MOLT-4 leukemia 101%

COC(=O)c1c(C)nc(C)c2c1C(=O)C(Br)=C(NCCCCO)C2=O
inactive: SK-MEL-2 melanoma 64.7% | EKVX NSCLC 62.2% | SN12C renal 61.7% | UO-31 renal 79.7% | TK-10 renal 119% | ACHN renal 84.7% | CAKI-1 renal 70.5% | A498 renal 115% | CCRF-CEM leukemia 71.8%

CCOC(=O)CC1C(CNC(=O)NC)OC(n2cnc3c(NC(=O)Nc4ccccc4)ncnc32)C1O[Si](C)(C)C(C)(C)C (stereo not given)
inactive: SK-MEL-2 melanoma 54.3% | EKVX NSCLC 63.7% | SN12C renal 60.7% | UO-31 renal 57% | TK-10 renal 43.5% | ACHN renal 68.7% | CAKI-1 renal 81.6% | A498 renal 71.3% | CCRF-CEM leukemia 49.9%

O=C1Nc2ccccc2/C1=C/c1cccn1CCCCCCn1c2ccccc2c(=O)c2ccccc21
inactive: SK-MEL-2 melanoma 86.3% | EKVX NSCLC 65.3% | SN12C renal 93.6% | UO-31 renal 56.2% | TK-10 renal 78.7% | ACHN renal 89.7% | CAKI-1 renal 72.6% | A498 renal 103% | CCRF-CEM leukemia 49.8% | MOLT-4 leukemia 50.9%

C(=N\Nc1nnc2n1N=C(c1ccccc1)CS2)/c1ccc(OCc2ccccc2)cc1
inactive: SK-MEL-2 melanoma 104% | EKVX NSCLC 101% | SN12C renal 98.6% | UO-31 renal 79.5% | TK-10 renal 98.2% | ACHN renal 112% | CAKI-1 renal 107% | A498 renal 108% | CCRF-CEM leukemia 97.2%

O=C1CCc2c(sc3[nH]c(=S)n(-c4cc(C(F)(F)F)cc(C(F)(F)F)c4)c(=O)c23)C1
active: SK-MEL-2 melanoma -31.3% | EKVX NSCLC -8.72% | SN12C renal 8.54% | UO-31 renal -57.5% | TK-10 renal 2.81% | ACHN renal 3.08% | CAKI-1 renal 0.877% | A498 renal -18.2% | CCRF-CEM leukemia 1.71%

O=C(Nc1ccccc1CNc1nc(Nc2ccc(OCCN3CCCC3)cc2)ncc1Cl)NC1CCCCC1
inactive: SK-MEL-2 melanoma 115% | EKVX NSCLC 95% | SN12C renal 88.1% | UO-31 renal 56.3% | TK-10 renal 116% | ACHN renal 78.2% | CAKI-1 renal 94.3% | A498 renal 75.3% | CCRF-CEM leukemia 12%

COc1ccc(S(=O)(=O)NC2c3ccccc3CC2O)cc1OC (stereo not given)
inactive: SK-MEL-2 melanoma 104% | EKVX NSCLC 103% | SN12C renal 96.1% | UO-31 renal 78.8% | TK-10 renal 112% | ACHN renal 105% | CAKI-1 renal 102% | A498 renal 92.7% | CCRF-CEM leukemia 101% | MOLT-4 leukemia 103%

C=C(C)[C@@H]1CC[C@]2(C#N)CC[C@]3(C)[C@H](CC[C@@H]4[C@@]5(C)CCCNC(C)(C)[C@@H]5CC[C@]43C)[C@@H]12
inactive: SK-MEL-2 melanoma 110% | EKVX NSCLC 68.9% | SN12C renal 60.3% | UO-31 renal 71.8% | TK-10 renal 118% | ACHN renal 94.6% | CAKI-1 renal 62.2% | A498 renal 82.4% | CCRF-CEM leukemia 50.6% | MOLT-4 leukemia 40%

CC(=O)Oc1ccccc1C(=O)N(Cc1ccc2c(Cl)cc(Cl)c(O)c2n1)c1ccccc1
inactive: SK-MEL-2 melanoma 66.7% | EKVX NSCLC 37.4% | SN12C renal 46.8% | UO-31 renal 29.9% | TK-10 renal 81.3% | ACHN renal 33.8% | CAKI-1 renal 38.9% | A498 renal 57.6% | CCRF-CEM leukemia 31.3%

Cn1cc(-c2ccc3occ(-c4cccc(-c5ccncc5)c4)c3n2)cn1
active: SK-MEL-2 melanoma -1.75% | TK-10 renal 9.56% | A498 renal -15.7%
inactive: EKVX NSCLC 30.7% | SN12C renal 13.1% | UO-31 renal 11.3% | ACHN renal 21.9% | CAKI-1 renal 12% | CCRF-CEM leukemia 10.9% | MOLT-4 leukemia 13.2%

N#Cc1nn(-c2ccccn2)c(N)c1C#N
inactive: SK-MEL-2 melanoma 93.7% | EKVX NSCLC 94% | SN12C renal 105% | UO-31 renal 91.1% | TK-10 renal 98.7% | ACHN renal 99.6% | CAKI-1 renal 92.7% | A498 renal 106% | CCRF-CEM leukemia 105%

Cc1ccc(-c2nn(CC(=O)N3CCOCC3)c(N)c2C#N)cc1
inactive: SK-MEL-2 melanoma 103% | EKVX NSCLC 102% | SN12C renal 102% | UO-31 renal 84.7% | TK-10 renal 105% | ACHN renal 101% | CAKI-1 renal 87.3% | A498 renal 91.3% | CCRF-CEM leukemia 101%

O=C(Nc1ncc(Cc2cc(C(F)(F)F)ccc2Cl)s1)C(=S)N1CCOCC1
inactive: SK-MEL-2 melanoma 104% | EKVX NSCLC 83% | SN12C renal 96.2% | UO-31 renal 69.5% | TK-10 renal 88.5% | ACHN renal 99.4% | CAKI-1 renal 67.1% | A498 renal 90.3% | CCRF-CEM leukemia 92.3%

COc1ccccc1NC(=O)n1c(=O)cc(C)c2ccc(O)cc21
inactive: SK-MEL-2 melanoma 101% | EKVX NSCLC 100% | SN12C renal 101% | UO-31 renal 88.6% | TK-10 renal 111% | ACHN renal 110% | CAKI-1 renal 99.6% | A498 renal 113% | CCRF-CEM leukemia 107%

O=C1/C(=C/c2ccc(-c3ccc(Cl)cc3)o2)SC(=S)N1CCc1ccc(O)cc1
inactive: SK-MEL-2 melanoma 58.5% | EKVX NSCLC 80.5% | SN12C renal 63% | UO-31 renal 28.5% | TK-10 renal 51.1% | ACHN renal 65.3% | CAKI-1 renal 20.4% | A498 renal 58.9% | CCRF-CEM leukemia 13.5%

COc1cc2c(cc1OC)CC[N+](CCC[N+](C)(C)C)=C2
inactive: SK-MEL-2 melanoma 88.9% | EKVX NSCLC 100% | SN12C renal 98% | UO-31 renal 91.1% | TK-10 renal 80.5% | ACHN renal 104% | CAKI-1 renal 96.3% | A498 renal 104% | CCRF-CEM leukemia 97.9%

O=C(Nc1ccc(Oc2cccc(F)c2)c(Cl)c1)c1cnccn1
inactive: SK-MEL-2 melanoma 37.7% | EKVX NSCLC 51.3% | SN12C renal 45.6% | UO-31 renal 43.4% | TK-10 renal 59.5% | ACHN renal 37.7% | CAKI-1 renal 25.2% | A498 renal 69.4% | CCRF-CEM leukemia 18.4%

N#CC1=C(N)Oc2c(ccc3cccnc23)C1c1ccccc1 (stereo not given)
active: A498 renal 9.1%
inactive: SK-MEL-2 melanoma 43.2% | EKVX NSCLC 51.8% | SN12C renal 49.5% | UO-31 renal 43.6% | TK-10 renal 73% | ACHN renal 45.8% | CAKI-1 renal 39.9% | CCRF-CEM leukemia 15.7%

O=C(CSc1nnc(-c2cc(-c3ccc(Cl)cc3)nc3ccccc23)n1-c1ccccc1)Nc1ccc(Cl)cc1
inactive: SK-MEL-2 melanoma 105% | EKVX NSCLC 94.8% | SN12C renal 90.5% | UO-31 renal 77.6% | TK-10 renal 132% | ACHN renal 106% | CAKI-1 renal 89.5% | A498 renal 88.2% | CCRF-CEM leukemia 98.5%

Cc1ccc(NC(=O)c2ccc(Nc3ncnc4c3cnn4-c3cccc(F)c3)cc2)cc1
inactive: SK-MEL-2 melanoma 104% | EKVX NSCLC 102% | SN12C renal 96.2% | UO-31 renal 90.8% | TK-10 renal 105% | ACHN renal 98.4% | CAKI-1 renal 90.7% | A498 renal 80.7% | CCRF-CEM leukemia 95.5% | MOLT-4 leukemia 96.3%

NC(=N\N=C/c1ccc(Cl)cc1Cl)/C(N)=N\N=C/c1ccc(Cl)cc1Cl
inactive: SK-MEL-2 melanoma 63.7% | EKVX NSCLC 77.3% | SN12C renal 67.7% | UO-31 renal 49.8% | TK-10 renal 29.7% | ACHN renal 17.4% | CAKI-1 renal 69.9%
active: A498 renal -2.93% | CCRF-CEM leukemia 3.15%

Cc1ccc(C2=Nc3c(N)nc(N)nc3NC(c3cccc(Nc4ccnc5cc(C(F)(F)F)ccc45)c3)C2)cc1 (stereo not given)
active: SK-MEL-2 melanoma -8.24% | CCRF-CEM leukemia 3.36% | MOLT-4 leukemia 1.92%
inactive: EKVX NSCLC 38.1% | SN12C renal 39.2% | UO-31 renal 39.6% | TK-10 renal 66% | ACHN renal 39.1% | CAKI-1 renal 29% | A498 renal 58.4%

O=C1/C(=C/c2ccccc2)COc2ccc(O)cc21
inactive: SK-MEL-2 melanoma 104% | EKVX NSCLC 105% | SN12C renal 91.7% | UO-31 renal 76.4% | TK-10 renal 106% | ACHN renal 101% | CAKI-1 renal 93.5% | A498 renal 99.5% | CCRF-CEM leukemia 21.5%

O=C(/C=C/C12c3ccccc3C(c3ccccc31)C1C(=O)NC(=O)C12)c1cccs1 (stereo not given)
active: CCRF-CEM leukemia 0.0532%
inactive: SK-MEL-2 melanoma 38.5% | EKVX NSCLC 50.3% | SN12C renal 36.4% | UO-31 renal 42.6% | TK-10 renal 48.7% | ACHN renal 45.8% | CAKI-1 renal 52.2% | A498 renal 46.9%

N=C(N)c1ccc(-c2ccc(-c3ccc(Cl)cc3Cl)s2)nc1
inactive: SK-MEL-2 melanoma 109% | EKVX NSCLC 93.6% | SN12C renal 81% | UO-31 renal 91.3% | TK-10 renal 122% | ACHN renal 74.2% | CAKI-1 renal 39.1% | A498 renal 104% | CCRF-CEM leukemia 39.1%
